# Results filed as inconclusive are left out. Activity calls are given as the source filed them. Rule for the calls, unless noted: active = hit-call score of the fitted dose curve at least 0.9, where 1 is the maximum; inactive = score below 0.9.
# Key:
# [1] = CCTE_Padilla_ZF_Score.Tail: CCTE's 144 Hour Post-fertilization zebrafish Assay Score for Tail Malformation, Padilla Lab (AID 2284414)
# In short: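 Tail malformations were scored at 6 dpf by two blinded assessors under a stereo microscope. Chorionated embryos had been exposed from 6-8 hpf in sealed wells of 10% Hanks' at 26 C, then rinsed free of chemical at 5 dpf.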
# [2] = CCTE_Padilla_ZF_Score.Blood_pooling: CCTE's 144 Hour Post-fertilization zebrafish Assay Score for Blood Pooling, Padilla Lab (AID 2284415)
# In short: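 Blood pooling was scored at 6 dpf under a stereo microscope by two blinded assessors, fitted upward against DMSO. Single embryos were dosed at 6–8 hpf in 10% Hanks', kept sealed at 26C (14:10 h cycle) and rinsed at 5 dpf.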
# [3] = tested on: TTR (gene 7276); test: CCTE_GLTED_hTTR_0.125uM: CCTE's human Transthyretin (hTTR) Inhibition Assay, with 0.125uM TTR, Great Lakes Toxicology and Ecology Division (GLTED) Lab (AID 2284431);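 note: hits lower the fluorescence signal relative to DMSO baseline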
# In short: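 Cell-free displacement of ANSA probe from 0.125uM TTR after 2 h incubation with chemical. Fluorescence read at 380 nm excitation/475 nm emission; loss of signal relative to DMSO indicates T4-site displacement.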
# [4] = tested on: SRY-box transcription factor 17 (SOX17) Protein Expression, Deisenroth Lab, SOX17 (gene 64321); test: CCTE_Deisenroth_DEVTOX-GLR_Endo_SOX17: CCTE's DevTox GLR-Endo Assay Evaluation of SRY-box transcription factor 17 (SOX17) Protein Expression, Deisenroth Lab (AID 2284413)
# In short: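 Fluorescent microscopy of a SOX17 reporter in RUES2-GLR pluripotent cells scored endoderm differentiation after 48 h and two 24-h-spaced exposures. Values are percent change in SOX17+ population against 0.2% DMSO, n=4 experimental replicates.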
# [5] = tested on: Brachyury (BRA) Protein Expression, TBXT (gene 6862); test: CCTE_Deisenroth_DEVTOX-GLR_Endo_BRA: CCTE's DevTox GLR-Endo Assay Evaluation of Brachyury (BRA) Protein Expression, Deisenroth Lab (AID 2284417)
# Description: CCTE_Deisenroth_DEVTOX-GLR_Endo assay is a cell-based, multiplex-readout assay that uses RUES2-GLR, a human pluripotent cell line, with measurements taken at 48 hours after chemical dosing in a 384-well microplateCCTE_Deisenroth_DEVTOX-GLR_Endo_BRA is 1 of 4 assay components calculated from the CCTE_Deisenroth_DEVTOX-GLR_Endo assay and it measures the percentage of cells in an mesoderm state. Using a type of inducible fluorescent protein reporter, gain-of-signal activity can be used to understand changes in gene expression with fluorescent microscopy. The percentage of BRA+ cells are determined by calculating the number of BRA+ cells divided by the cell count. To generalize the intended target to other relatable targets, this assay component is annotated to the transcription factor intended target family, where the subfamily is T-box protein.Data from the assay component CCTE_Deisenroth_DEVTOX-GLR_Endo_BRA was analyzed as 1 assay endpoint. The endpoint is the percent BRA+ cell population minus the 0.2% DMSO control in the CCTE_Deisenroth_DEVTOX-GLR_Endo assay. Furthermore, this assay endpoint can be referred to as a secondary readout, because this assay has produced multiple assay endpoints where this one serves as a measure of mesoderm differentiation.
# (§1) All assay protocols are aligned to the DevTox GLR-Endo assay workflow. […]
# [6] = CCTE_Deisenroth_DEVTOX-GLR_Endo_CellCount: Viability Assessment in CCTE's DevTox GLR-Endo Assay, Deisenroth Lab (AID 2284420)
# Description: CCTE_Deisenroth_DEVTOX-GLR_Endo assay is a cell-based, multiplex-readout assay that uses RUES2-GLR, a human pluripotent cell line, with measurements taken at 48 hours after chemical dosing in a 384-well microplateCCTE_Deisenroth_DEVTOX-GLR_Endo_CellCount is 1 of 4 assay components calculated from the CCTE_Deisenroth_DEVTOX-GLR_Endo assay and it measures cell count. Using fluorescent nuclear staining, loss-of-signal activity can be used to understand changes in cell viability with fluorescent microscopy. It is designed to make measurements of nuclei counts as a surrogate for cell number, as detected with optical fluorescence microscopy by Perkin Elmer Harmony nuclei detection algorithm. To generalize the intended target to other relatable targets, this assay component is annotated to the cell cycle intended target family, where the subfamily is cytotoxicity.Data from the assay component CCTE_Deisenroth_DEVTOX-GLR_Endo_CellCount was analyzed as 1 assay endpoint. The endpoint the percent change in cell count relative to the 0.2% DMSO control in the CCTE_Deisenroth_DEVTOX-GLR_Endo assay. Furthermore, this assay endpoint can be referred to as a primary readout, because this assay has produced multiple assay endpoints where this one serves as a measure of cytotoxicity.
# as §1
# [7] = tested on: SRY-box transcription factor 17 (SOX17) Protein Expression, Deisenroth Lab, SOX17 (gene 64321); test: CCTE_Deisenroth_DEVTOX-GLR_Pluri_SOX17: CCTE's DevTox GLR-Pluri Assay Evaluation of SRY-box transcription factor 17 (SOX17) Protein Expression, Deisenroth Lab (AID 2284427; active = hit-call score of the fitted dose curve at least 0.9, where 1 is the maximum)
# In short: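 RUES2-GLR pluripotent cells were induced toward endoderm over 48 h and received two compound doses 24 h apart, in a 10-point series from 1 nM to 200 uM. The percentage of SOX17+ cells among total cells was measured by high-content imaging and reported minus the 0.2% DMSO control.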
# [8] = tested on: SRY-box transcription factor 2 (SOX2) Protein Expression, Deisenroth Lab, SOX2 (gene 6657); test: CCTE_Deisenroth_DEVTOX-GLR_Pluri_SOX2: CCTE's DevTox GLR-Pluri Assay Evaluation of SRY-box transcription factor 2 (SOX2) Protein Expression, Deisenroth Lab (AID 2284428)
# In short: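 RUES2-GLR human pluripotent cells, two exposures 24 h apart over 48 h differentiation; 10-point series 1 nM - 200 uM. High-content imaging gives SOX2+ cells divided by cell count, reported as percent change versus 0.2% DMSO.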
# [9] = tested on: Brachyury (BRA) Protein Expression, Deisenroth Lab, TBXT (gene 6862); test: CCTE_Deisenroth_DEVTOX-GLR_Pluri_BRA: CCTE's DevTox GLR-Pluri Assay Evaluation of Brachyury (BRA) Protein Expression, Deisenroth Lab (AID 2284429; active = hit-call score of the fitted dose curve at least 0.9, where 1 is the maximum)
# In short: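 Mesoderm readout after 48 h differentiation of human RUES2-GLR cells, dosed twice (24-h intervals) at 1 nM - 200 uM. BRA+ frequency from fluorescence imaging of fixed, nuclear-stained cells, DMSO-corrected.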
# [10] = CCTE_Deisenroth_DEVTOX-GLR_Pluri_CellCount: Viability Assessment in CCTE's DevTox GLR-Pluri Assay Evaluation of Total Cell Counts, Deisenroth Lab (AID 2284430)
# In short: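 Cytotoxicity readout: fluorescent nuclei counts by high-content imaging, expressed as percent change relative to 0.2% DMSO. Human RUES2-GLR pluripotent line differentiated 48 h, dosed twice at 24-h intervals across 1 nM - 200 uM (10 points).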
smiles,measurement,setting,value
O=C(O)C(F)(OC(F)(F)C(F)(F)C(F)(F)F)C(F)(F)F (stereo unspecified),outcome,[1],inactive
same,outcome,[2],inactive
O=C(O)C(F)(F)OC(F)(F)C(F)(F)OC(F)(F)C(=O)O,outcome,[1],inactive
same,outcome,[2],inactive
FC(F)(F)C(F)(C(F)(F)F)C(F)(F)C(F)(F)CC1CO1 (stereo unspecified),outcome,[1],inactive
same,outcome,[2],inactive
NC(=O)C(F)(F)C(F)(F)F,outcome,[1],inactive
same,outcome,[2],inactive
O=S(=O)(F)C(F)(F)C(F)(F)C(F)(F)C(F)(F)C(F)(F)C(F)(F)C(F)(F)C(F)(F)F,outcome,[1],inactive
same,outcome,[2],inactive
COC(=O)C(F)(F)C(F)(F)OC(F)(C(F)(F)F)C(F)(F)OC(F)=C(F)F (stereo unspecified),outcome,[1],inactive
same,outcome,[2],inactive
O=S(=O)(c1ccc(O)cc1)c1ccc(O)cc1,AC50,[3],19.9 µM (active)
CCCCc1ccc(O)cc1,AC50,[3],6.48 µM (active)
O=C(O)C=CC(F)(C(F)(F)F)C(F)(F)F,outcome,[1],inactive
same,outcome,[2],inactive
O=P1(N(CCCl)CCCl)NCCCO1 (stereo unspecified),outcome,[4],inactive
same,outcome,[5],inactive
same,outcome,[6],inactive
same,outcome,[7],inactive
same,outcome,[8],inactive
same,outcome,[9],inactive
same,outcome,[10],inactive
CCCCCCCc1ccc(O)cc1,AC50,[3],0.736 µM (active)
O=c1ssc(Cl)c1Cl,AC50,[3],0.578 µM (active)
CCC(C)(C)c1ccc(O)cc1,AC50,[3],14.4 µM (active)
C=CC(=O)OCC(F)(F)C(F)F,outcome,[1],inactive
same,outcome,[2],inactive
OCC(F)(F)OC(F)(F)C(F)(F)OC(F)(F)CO,outcome,[1],inactive
same,outcome,[2],inactive
CO/N=C(/C(=O)OC)c1ccccc1COc1ccccc1C,AC50,[3],3.22 µM (active)
CC(O)C(F)(F)C(F)(F)F (stereo unspecified),outcome,[1],inactive
same,outcome,[2],inactive
OCC(F)(F)OC(F)(F)C(F)(F)OC(F)(F)C(F)(F)OC(F)(F)CO,outcome,[1],inactive
same,outcome,[2],inactive
O=C(O)C(F)(F)C(F)(F)C(=O)O,outcome,[1],inactive
same,outcome,[2],inactive
O=C(O)C(F)(F)OC(F)(F)C(F)(F)OC(F)(F)F,outcome,[1],inactive
same,outcome,[2],inactive
OCC(F)(F)OC(F)(F)C(F)(F)OC(F)(F)C(F)(F)OC(F)(F)F,AC50,[1],20.2 µM (active)
same,outcome,[2],inactive

# From PubChem BioAssay (EPA / NIEHS)
